Most compounds without a hit are left out; they make up all but 2.2% or so of the library.
FUS yeast rescue: rescues growth of FUS-expressing yeast | Potency, µM (doses to about 76.6 µM), most hits filed as activators | 390,000 compounds, 0.24% hits | S. cerevisiae FUS-expressing, growth rescue, OD600, 24 h;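 note: plate controls were DMSO vehicle for no effect and reference control for full effect; nearly all actives have a fitted effect of over 55% in size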
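Toxicity suppression screen in FUS-yeast. Cells induced with 2% galactose, starting OD 0.005, treated 24hr at 30C with compounds at multiple final concentrations; growth by OD600.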
Abeta yeast res: compounds reversing amyloid beta toxicity in yeast; yeast expressing A-beta42, growth rescue, OD600, 48 h; response scale: 0% DMSO, 100% iron-clioquinol control; Potency, µM (titrated, usually from 46.1 µM), hits mostly activators; 410,000 compounds, 0.063% hits; note: nearly all actives have a fitted effect of over 55% in size
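Growth rescue measured by 600 nm absorbance after 48 h yeast culture at 30 C with compound. Values normalized between DMSO and an equimolar ferric chloride plus clioquinol control.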
aSyn rescue: inhibitors of alpha-synuclein toxicity in yeast | Yeast expressing alpha-synuclein, growth rescue, BacTiter-Glo, 24 h | Potency, µM (series often up to 46.1 µM), inactives show at the top dose growth rescue (activation), most hits filed as activators | 370,000 compounds, 0.14% hits | AID 652106; note: % of control where 0% means no effect; nearly all actives have a fitted effect of over 65% in size
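Readout is rescue of growth in alpha-synuclein-expressing yeast, so inhibitors of toxicity appear as activators. Growth after 24 hr at 30 deg C in galactose medium is quantified by luminescence.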
TDP-43 yeast inh: rescues yeast growth from TDP-43 toxicity | TDP-43 expressing yeast growth rescue, BacTiter-Glo, 24 h | Potency, µM (highest dose often 46.1 µM), inactives show top-dose growth rescue (activation), most hits filed as activators | 410,000 compounds, 1.8% hits; note: % of control where 0% means no effect; nearly all actives have a fitted effect of over 50% in size
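Readout is BacTiter-Glo luminescence of cell growth, so inhibitors register as activators. TDP-43-expressing yeast at OD600=0.02 in galactose medium, after raffinose pregrowth to mid-log, were incubated with compound for 24 hr at 30 deg C.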
Mito fusion yeast: mitochondrial division inhibition or fusion activation; 320,000 compounds, 0.23% hits; Potency, µM (top dose mostly 46.1 µM), for the others: at the highest dose growth rescue (activation), usual class: activators; S. cerevisiae fusion-defective mutant growth rescue, CellTiterGlo 48 h; note: % of control where 0% means no effect; nearly all actives have a fitted effect of over 45% in size
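Compounds are tested for their ability to restore growth of mitochondrial fusion-defective yeast strains at non-permissive 37C in YPEG medium over 48 hours. Viability is quantified by luciferase luminescence.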
* hit, by the source's call; i = inactive; ? = inconclusive; . = not tested or not shown; [ ] = dose if it differs, or a comment. Calls come from the whole dose curve; as a rule, active = well fitted curve in the direction sought with a large enough effect; inconclusive = small, poorly fitted or top-dose-only effect, or another doubt; inactive = no such curve, though single readings can be large; an effect the other way counts as inactive or inconclusive. Potency is the fitted concentration of half-maximal effect.

SMILES	FUS yeast rescue	Abeta yeast res	aSyn rescue	TDP-43 yeast inh	Mito fusion yeast
O=C(CSc1ccc2c(c1)OCCO2)Nc1ccccc1	i	i	-2%	4%	.
CCn1c(SCC(=O)Nc2cccc(NC(C)=O)c2)nnc1-c1ccco1	i	i	5%	1%	-4%
Cc1cccc(C)c1OCC(=O)N[C@@H](Cc1ccccc1)[C@@H](O)C[C@H](Cc1ccccc1)NC(=O)[C@H](C(C)C)N1CCCNC1=O	32µM*	.	2%	.	.
O=C(Nc1cccc([N+](=O)[O-])c1)c1cccc(C(=O)Nc2cccc([N+](=O)[O-])c2)c1	i	i	0%	14%	-1%
COC(=O)c1sc2nc3c(cc2c1N)C(=O)CC(C)(C)C3	i	i	1%	-21%	-1%
O=[N+]([O-])c1ccc(-c2nc(Cl)c3c(n2)CCCC3)o1	i	i	-6%	7.1µM*	.
COc1cccc(-c2nnc3sc(-c4ccc(Br)o4)nn23)c1	i	.	.	.	.
CC(=O)NC1=CC(=O)c2nonc2C1=O	.	.	-1%	.	.
O=S(=O)(c1ccc(Br)cc1)c1nc(-c2cccs2)oc1SCc1ccccc1F	i	i	.	8%	.
COc1cccc(C2CC(c3ccc(Br)cc3)=NN2C(=O)c2ccncc2)c1OC (configuration not stated)	i	i	29%	?	-1%
Oc1ccccc1/C=N/NC(=S)NCCc1ccccc1	i	?	-1%	10%	-14%
O=C(NCCc1ccccc1)c1nn(-c2ccccc2Cl)nc1CO	i	i	.	35µM*	.
CC(=O)n1cc(N(C(=O)CCl)c2ccc(C)cc2)c2ccccc21	i	i	14%	-13%[1.82 µM]	-18%
O=C1COc2ccccc2N1Cc1c(F)cccc1Cl	i	i	4%	11µM*	10%
Cc1ccc2c(c1)N(C(=O)CCC(=O)NCc1cccs1)CC(C)O2 (configuration not stated)	i	i	.	17%	.
CCC(=O)Nc1ccc(Cl)c(NC(=S)NC(=O)c2cc3ccccc3o2)c1	.	i	-8%	-5%	0%
Cc1nnc(-c2cccc(Br)c2)c2cn(-c3ccccc3Cl)nc12	i	i	10%	10µM*	-7%
O=C(OCc1ccccc1Cl)c1ccc(-c2nnn(Cc3ccccc3)n2)cc1	i	i	.	23%	.
COc1ccc(CN2CCc3c(c(=O)n4ncc(C(=O)N5CCN(c6ccccc6OC)CC5)c4n3C)C2)cc1	i	i	.	18%	.
CCN(CC)CCCNC(=O)C1c2ccccc2C(=O)N(C)C1c1ccc(OC)cc1 (configuration not stated)	i	i	-4%	22µM*	-1%
CCCc1cc(=O)oc2c(C)c3occ(C)c3cc12	i	i	7%	-11%	10µM*
CCc1ccc(C(O)c2ncc(-c3ccccc3OC)[nH]2)cc1 (configuration not stated)	i	i	1%	18%	.
CN1CCCN(C(=O)Cc2c(Cl)cccc2Cl)c2nc3ccccc3nc21	i	i	8%	22µM*	?
O=S(=O)(NCCSc1ccc(Cl)cc1)c1ccc(F)cc1	i	i	23%	14µM*	12%
O=C(Nc1cccc(C(F)(F)F)c1)C1Cc2c(-c3ccccc3)ccnc2O1 (configuration not stated)	i	?	?	35µM*	.
SMILES	FUS yeast rescue	Abeta yeast res	aSyn rescue	TDP-43 yeast inh	Mito fusion yeast
O=C(Cn1nc(Cl)nc1Cl)c1ccc2c(c1)OCCO2	?	i	-5%	11µM*	-11%
Cc1ccc(NC(=S)c2nc3ccccc3[nH]2)c(C)c1	i	?	-4%	18µM*	16%
COc1ccc2c(=O)c(-c3ccccc3)c(C)oc2c1	i	i	6%	11µM*	5%
CCCSc1ccc2nc(-c3ccccc3)cn2c1	.	i	-18%	-14%	16%
CC1Cc2cc(S(=O)(=O)N3CCCC(C(=O)N4CCCCC4)C3)ccc2N1C(=O)C1CC1 (configuration not stated)	i	.	1%	?	0.32µM*
FC(F)(F)c1cccc(NC(=S)NCc2ccccc2)c1	i	?	-24%	14µM*	-6%
